The whole screen tested about 5,500 compounds, of which about 2,000 (36%) were called active. Roughly 18% stayed inconclusive and do not appear here. Rule as the data show it: active = normalized growth mostly below about 0.91 (no sharp cut-off); inconclusive = no clear call, values can overlap the other calls; inactive = mostly above about 0.92. Some of the results follow.
Experiment: chemical genetic growth profiling, strain panel (AID 1159580);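 also: tested at 20 µM; growth read once vehicle control cultures reached saturation at 30 °C; 1 = growth at the plate median or of vehicle wells; lower values mean less growth of the strain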
Settings: growth OD

Measured: normalized growth

CCN(CC)C(C)CN1c2ccccc2Sc2ccccc21 (configuration not stated)
inactive: S. cerevisiae deletion strains, locus YJR075W, strain HOC1, active compounds read low 0.937 | S. cerevisiae deletion strains, locus YKL009W, strain mrt4, active compounds read low 0.888 | S. cerevisiae deletion strains, locus YKL068W, active compounds read low 0.965 | S. cerevisiae deletion strains, locus YKL085W, strain MDH1 (second series), active compounds read low 0.972 | S. cerevisiae deletion strains, locus YKL085W, strain MDH1, active compounds read low 0.972 | S. cerevisiae deletion strains, locus YKL160W, strain elf1, active compounds read low 0.907 | S. cerevisiae deletion strains, locus YKL190W, strain CNB1, active compounds read low 0.985 | S. cerevisiae deletion strains, locus YKR001C, strain vps1, active compounds read low 1.02 | S. cerevisiae deletion strains, locus YKR026C, strain gcn3, active compounds read low 1.01 | S. cerevisiae deletion strains, locus YKR091W, strain srl3, active compounds read low 0.986 | S. cerevisiae deletion strains, locus YLL001W, strain dnm1, active compounds read low 0.911 | S. cerevisiae deletion strains, locus YLL026W, active compounds read low 0.962 | S. cerevisiae deletion strains, locus YLL041C, strain sdh2, active compounds read low 0.981 | S. cerevisiae deletion strains, locus YLR027C, strain aat2, active compounds read low 0.961 | S. cerevisiae deletion strains, locus YLR039C, strain RIC1, active compounds read low 1.1 | S. cerevisiae deletion strains, locus YLR058C, strain SHM2, active compounds read low 0.963 | S. cerevisiae deletion strains, locus YLR102C, strain apc9, active compounds read low 0.965 | S. cerevisiae deletion strains, locus YLR113W, strain HOG1, active compounds read low 1.08 | S. cerevisiae deletion strains, locus YLR221C, strain rsa3, active compounds read low 0.949 | S. cerevisiae deletion strains, locus YLR258W, strain gsy2, active compounds read low 0.922 | S. cerevisiae deletion strains, locus YLR262C, strain YPT6 (second series), active compounds read low 1.05 | S. cerevisiae deletion strains, locus YLR262C, strain YPT6, active compounds read low 1.17 | S. cerevisiae deletion strains, locus YLR268W, strain sec22, active compounds read low 0.924 | S. cerevisiae deletion strains, locus YLR330W, strain CHS5, active compounds read low 0.975 | S. cerevisiae deletion strains, locus YLR342W, strain FKS1 (second series), active compounds read low 0.895 | S. cerevisiae deletion strains, locus YLR357W, strain rsc2, active compounds read low 1.01 | S. cerevisiae deletion strains, locus YLR370C, strain arc18, active compounds read low 0.952 | S. cerevisiae deletion strains, locus YLR371W, strain rom2, active compounds read low 0.955 | S. cerevisiae deletion strains, locus YLR384C, strain iki3, active compounds read low 1 | S. cerevisiae deletion strains, locus YLR418C, strain cdc73, active compounds read low 0.844 | S. cerevisiae deletion strains, locus YML016C, strain PPZ1, active compounds read low 0.985 | S. cerevisiae deletion strains, locus YML032C, strain rad52, active compounds read low 0.951 | S. cerevisiae deletion strains, locus YML120C, strain ndi1, active compounds read low 1 | S. cerevisiae deletion strains, locus YML124C, strain tub3, active compounds read low 0.964 | S. cerevisiae deletion strains, locus YMR058W, strain fet3, active compounds read low 0.933 | S. cerevisiae deletion strains, locus YMR078C, strain ctf18, active compounds read low 0.959 | S. cerevisiae deletion strains, locus YMR125W, strain sto1, active compounds read low 1 | S. cerevisiae deletion strains, locus YMR129W, active compounds read low 0.995 | S. cerevisiae deletion strains, locus YMR205C, strain PFK2, active compounds read low 0.912 | S. cerevisiae deletion strains, locus YMR223W, strain ubp8, active compounds read low 0.944 | S. cerevisiae deletion strains, locus YMR231W, strain pep5, active compounds read low 1.01 | S. cerevisiae deletion strains, locus YMR263W, strain SAP30, active compounds read low 0.952 | S. cerevisiae deletion strains, locus YMR307W, strain GAS1, active compounds read low 0.902 | S. cerevisiae deletion strains, locus YNL067W, strain RPL9B, active compounds read low 0.91 | S. cerevisiae deletion strains, locus YNL071W, strain lat1, active compounds read low 0.99 | S. cerevisiae deletion strains, locus YNL128W, strain TEP1, active compounds read low 0.987 | S. cerevisiae deletion strains, locus YNL153C, strain GIM3, active compounds read low 0.963 | S. cerevisiae deletion strains, locus YNL183C, strain NPR1, active compounds read low 0.961 | S. cerevisiae deletion strains, locus YNL233W, strain BNI4, active compounds read low 0.948 | S. cerevisiae deletion strains, locus YNL248C, strain rpa49, active compounds read low 0.954 | S. cerevisiae deletion strains, locus YNL250W, strain rad50, active compounds read low 0.98 | S. cerevisiae deletion strains, locus YNL271C, strain bni1, active compounds read low 0.971 | S. cerevisiae deletion strains, locus YNL298W, strain CLA4, active compounds read low 0.959 | S. cerevisiae deletion strains, locus YNL322C, strain KRE1 (second series), active compounds read low 0.96 | S. cerevisiae deletion strains, locus YNL322C, strain KRE1, active compounds read low 0.986 | S. cerevisiae deletion strains, locus YNR049C, strain mso1, active compounds read low 0.985 | S. cerevisiae deletion strains, locus YNR052C, strain pop2, active compounds read low 0.967 | S. cerevisiae deletion strains, locus YOL012C, strain htz1 1 | S. cerevisiae deletion strains, locus YOL147C, strain pex11, active compounds read low 0.961 | S. cerevisiae deletion strains, locus YOR001W, strain rrp6, active compounds read low 0.97 | S. cerevisiae deletion strains, locus YOR061W, strain CKA2, active compounds read low 0.988 | S. cerevisiae deletion strains, locus YOR069W, strain VPS5, active compounds read low 0.985 | S. cerevisiae deletion strains, locus YOR070C, strain gyp1, active compounds read low 0.933 | S. cerevisiae deletion strains, locus YOR080W, strain dia2, active compounds read low 1 | S. cerevisiae deletion strains, locus YOR136W, strain idh2, active compounds read low 0.965 | S. cerevisiae deletion strains, locus YOR144C, strain elg1, active compounds read low 0.955 | S. cerevisiae deletion strains, locus YOR184W, strain ser1, active compounds read low 0.94 | S. cerevisiae deletion strains, locus YOR231W, strain MKK1, active compounds read low 1.04 | S. cerevisiae deletion strains, locus YOR265W, strain rbl2, active compounds read low 0.986 | S. cerevisiae deletion strains, locus YOR290C, strain snf2, active compounds read low 0.89 | S. cerevisiae deletion strains, locus YOR316C, strain cot1, active compounds read low 0.942 | S. cerevisiae deletion strains, locus YPL055C, strain LGE1, active compounds read low 0.89 | S. cerevisiae deletion strains, locus YPL106C, strain sse1, active compounds read low 0.927 | S. cerevisiae deletion strains, locus YPL240C, strain hsp82, active compounds read low 0.977 | S. cerevisiae deletion strains, locus YPL241C, strain CIN2, active compounds read low 0.996 | S. cerevisiae deletion strains, locus YPL256C, strain CLN2, active compounds read low 1.05 | S. cerevisiae deletion strains, locus YPR119W, strain clb2, active compounds read low 0.954 | S. cerevisiae deletion strains, locus YPR141C, strain kar3, active compounds read low 0.957 | S. cerevisiae deletion strains, locus YPR163C, strain tif3, active compounds read low 0.949 | S. cerevisiae deletion strains, locus YPR167C, strain met16, active compounds read low 0.936 | S. cerevisiae deletion strains, strain wtn01, active compounds read low 0.957 | S. cerevisiae strains, strain wild type, active compounds read low 1
active: S. cerevisiae deletion strains, locus YLR320W, strain mms22, active compounds read low 0.875 | S. cerevisiae deletion strains, locus YLR342W, strain FKS1, active compounds read low 0.879 | S. cerevisiae deletion strains, locus YNL209W, strain ssb2, active compounds read low 0.891 | S. cerevisiae deletion strains, locus YNL307C, strain MCK1, active compounds read low 0.89 | S. cerevisiae deletion strains, locus YOL006C, strain TOP1, active compounds read low 0.458 | S. cerevisiae deletion strains, locus YOR083W, strain WHI5, active compounds read low 0.841 | S. cerevisiae deletion strains, locus YOR106W, strain vam3, active compounds read low 0.803 | S. cerevisiae deletion strains, locus YOR270C, strain vph1, active compounds read low 0.67 | S. cerevisiae deletion strains, locus YPL051W, strain arl3, active compounds read low 0.831 | S. cerevisiae deletion strains, locus YPL078C, strain atp4, active compounds read low 0.87
